An excerpt weighted towards active compounds, which were near 3.5% of everything screened.
mHTT CaM bind: mutant huntingtin-calmodulin interaction inhibitors – biochemical, AlphaScreen, primary screen; P42858; AlphaScreen His-mHTT/GST-CaM binding, luminescence; inhibition, % at 15 µM; 3.6% of 190,000 active;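 note: 0% = both proteins with DMSO and 100% = one protein alone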
Target sequence (P42858 whole entry, looked up, stated change not applied): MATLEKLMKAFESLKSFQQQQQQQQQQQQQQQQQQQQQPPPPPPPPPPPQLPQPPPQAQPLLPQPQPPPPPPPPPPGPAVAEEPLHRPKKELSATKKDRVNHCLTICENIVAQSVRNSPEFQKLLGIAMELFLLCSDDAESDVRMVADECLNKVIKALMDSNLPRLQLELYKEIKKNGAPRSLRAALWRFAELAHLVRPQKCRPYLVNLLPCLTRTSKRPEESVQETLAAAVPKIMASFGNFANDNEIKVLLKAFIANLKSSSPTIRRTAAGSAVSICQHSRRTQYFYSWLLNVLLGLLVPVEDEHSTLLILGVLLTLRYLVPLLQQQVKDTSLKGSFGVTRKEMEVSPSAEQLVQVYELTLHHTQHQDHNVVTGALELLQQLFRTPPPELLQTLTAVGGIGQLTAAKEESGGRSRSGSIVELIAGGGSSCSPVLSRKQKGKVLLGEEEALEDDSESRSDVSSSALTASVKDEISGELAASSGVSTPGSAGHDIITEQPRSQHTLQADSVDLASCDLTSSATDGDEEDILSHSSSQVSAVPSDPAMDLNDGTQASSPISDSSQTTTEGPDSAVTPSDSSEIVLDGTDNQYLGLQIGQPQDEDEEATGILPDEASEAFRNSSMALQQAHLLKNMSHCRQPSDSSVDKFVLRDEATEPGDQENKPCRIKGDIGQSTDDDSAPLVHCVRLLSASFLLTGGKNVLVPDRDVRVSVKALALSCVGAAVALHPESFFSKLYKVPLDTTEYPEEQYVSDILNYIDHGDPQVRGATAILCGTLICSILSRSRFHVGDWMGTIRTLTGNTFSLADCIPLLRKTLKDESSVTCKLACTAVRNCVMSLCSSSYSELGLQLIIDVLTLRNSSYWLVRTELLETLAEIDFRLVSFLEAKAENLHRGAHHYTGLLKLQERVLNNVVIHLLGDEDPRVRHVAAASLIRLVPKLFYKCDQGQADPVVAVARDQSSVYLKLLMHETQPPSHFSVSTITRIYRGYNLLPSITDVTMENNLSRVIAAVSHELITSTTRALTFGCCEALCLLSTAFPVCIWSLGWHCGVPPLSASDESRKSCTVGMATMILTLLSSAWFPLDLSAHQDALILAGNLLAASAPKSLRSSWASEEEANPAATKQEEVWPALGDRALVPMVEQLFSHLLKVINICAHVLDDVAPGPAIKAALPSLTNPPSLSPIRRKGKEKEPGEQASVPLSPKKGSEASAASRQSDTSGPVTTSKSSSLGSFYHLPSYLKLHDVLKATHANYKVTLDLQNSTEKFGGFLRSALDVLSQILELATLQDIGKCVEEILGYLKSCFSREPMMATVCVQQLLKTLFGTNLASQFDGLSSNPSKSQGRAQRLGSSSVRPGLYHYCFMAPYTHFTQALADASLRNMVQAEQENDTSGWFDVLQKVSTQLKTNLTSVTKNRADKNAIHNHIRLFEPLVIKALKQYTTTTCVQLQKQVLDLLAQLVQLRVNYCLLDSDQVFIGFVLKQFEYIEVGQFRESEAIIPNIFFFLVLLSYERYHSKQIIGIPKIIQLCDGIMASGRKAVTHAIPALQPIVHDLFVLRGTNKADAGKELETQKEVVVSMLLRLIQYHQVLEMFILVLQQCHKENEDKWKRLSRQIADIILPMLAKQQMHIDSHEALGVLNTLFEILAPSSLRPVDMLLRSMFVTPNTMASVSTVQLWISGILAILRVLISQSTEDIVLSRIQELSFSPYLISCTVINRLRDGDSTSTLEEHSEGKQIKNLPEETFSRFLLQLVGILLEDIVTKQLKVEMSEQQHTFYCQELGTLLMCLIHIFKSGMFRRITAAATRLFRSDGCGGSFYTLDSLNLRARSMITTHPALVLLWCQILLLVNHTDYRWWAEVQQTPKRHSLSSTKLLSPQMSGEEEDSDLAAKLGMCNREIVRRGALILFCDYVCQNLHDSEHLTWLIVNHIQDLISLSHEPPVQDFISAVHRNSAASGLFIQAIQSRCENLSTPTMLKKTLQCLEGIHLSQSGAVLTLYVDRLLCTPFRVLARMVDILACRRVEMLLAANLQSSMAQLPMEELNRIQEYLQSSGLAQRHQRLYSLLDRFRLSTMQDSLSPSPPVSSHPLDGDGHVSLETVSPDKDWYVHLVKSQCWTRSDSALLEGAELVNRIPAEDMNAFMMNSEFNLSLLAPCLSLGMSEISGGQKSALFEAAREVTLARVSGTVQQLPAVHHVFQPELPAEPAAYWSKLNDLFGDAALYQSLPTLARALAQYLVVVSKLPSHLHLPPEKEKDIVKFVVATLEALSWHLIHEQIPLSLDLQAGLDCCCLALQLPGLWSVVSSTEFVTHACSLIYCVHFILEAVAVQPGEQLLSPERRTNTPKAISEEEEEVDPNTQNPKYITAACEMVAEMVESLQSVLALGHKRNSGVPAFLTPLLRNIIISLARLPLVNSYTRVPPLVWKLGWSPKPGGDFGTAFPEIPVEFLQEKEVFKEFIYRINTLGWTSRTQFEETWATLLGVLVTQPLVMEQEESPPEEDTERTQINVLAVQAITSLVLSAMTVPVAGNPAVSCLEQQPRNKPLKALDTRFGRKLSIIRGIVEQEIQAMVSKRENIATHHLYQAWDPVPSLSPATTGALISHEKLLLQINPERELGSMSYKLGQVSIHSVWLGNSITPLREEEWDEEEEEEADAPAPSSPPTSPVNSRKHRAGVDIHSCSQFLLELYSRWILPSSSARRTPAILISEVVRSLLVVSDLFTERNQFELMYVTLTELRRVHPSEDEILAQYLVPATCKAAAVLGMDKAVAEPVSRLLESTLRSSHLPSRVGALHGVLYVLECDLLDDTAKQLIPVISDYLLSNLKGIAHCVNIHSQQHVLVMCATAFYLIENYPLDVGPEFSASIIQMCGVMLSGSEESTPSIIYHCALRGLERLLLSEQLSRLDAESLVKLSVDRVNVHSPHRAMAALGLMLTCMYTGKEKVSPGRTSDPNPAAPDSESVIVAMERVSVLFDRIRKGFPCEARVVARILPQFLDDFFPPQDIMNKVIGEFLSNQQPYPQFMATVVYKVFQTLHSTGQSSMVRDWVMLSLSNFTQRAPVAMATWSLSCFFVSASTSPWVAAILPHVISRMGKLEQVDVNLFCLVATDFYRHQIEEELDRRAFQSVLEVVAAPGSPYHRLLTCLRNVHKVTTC
Pf apPOL block: Pf-apPOL inhibitors, biochemical, fluorescence; inhibition, % at 10 µM; Recombinant Pf-apPOL, molecular beacon fluorescence, 1.5 h; 0.25% of 210,000 active
Starred values were filed as active, the others as inactive; i = inactive; . = no result given. Cut-off read from the data, not from the text of the source: active = inhibition above about 50%; inactive = the rest.

SMILES	mHTT CaM bind	Pf apPOL block
COC(=O)c1cnc2nc(C)ccc2c1Nc1ccc(OC)cc1	13.3	2.5
CCn1cc2c3c(cccc31)CN(C(=O)Nc1cccc(C#N)c1)CC2	-8.0	-3.4
O=C(Cc1ccc(F)cc1)N1CCc2[nH]cnc2C1c1ccncc1 (centres undefined)	8.1	-0.5
Cc1ccc2nc(NC(=O)c3cnccn3)sc2c1	4.0	2.0
OC[C@@H]1[C@@H](c2ccccc2)C(c2cccc(Cl)c2)=NN1c1ccccc1	59.4*	-6.4
CCCC[C@H]1[C@@H]2C[C@H]([C@H]3CCCCN31)[C@H](OC(=O)Nc1ccc(C(F)(F)F)cc1)C2	-15.0	-7.7
Cn1c(N2CCC(C(=O)N3CCN(c4ccc(Cl)cc4)CC3)CC2)cc(=O)n(C)c1=O	49.9	-1.1
NS(=O)(=O)c1ccc(NC(NC(=O)c2cccc(Cl)c2)C(Cl)(Cl)Cl)cc1 (centres undefined)	10.0	-0.4
COc1cc(/C=C2/C(=O)NC(=N)N2C)cc(Br)c1O	25.0	-2.6
O=C(Nc1ccc2c(c1)OCCO2)N1CCC2(CC1)Nc1cc(F)ccc1-n1cccc12	68.5*	-1.6
Cc1nc2c(C(=O)NCc3ccccc3)cnn2c(C)c1Cc1cccc(Br)c1	66.0*	-6.3
Cc1cc(NS(=O)(=O)c2ccc(NC(=O)c3ccc([N+](=O)[O-])c(C)c3)cc2)nc(C)n1	2.0	8.4
CN(C)C(=O)c1csc(N2CCN(c3cccc(Cl)c3)CC2)n1	52.9*	-3.8
CCN1CC2=C(OC(N)=C(C#N)C2c2cccs2)/C(=C/c2cccs2)C1 (centres undefined)	60.0*	.
O=C(Cc1c[nH]c2ncccc12)NCc1cccc(Br)c1	-6.7	-5.9
O=C1OC(c2ccc(Cl)cc2)=N/C1=C\c1ccco1	-4.0	-4.7
O=C1C(Nc2cccc(C(F)(F)F)c2)=C(N2CCCCC2)C(=O)c2ccccc21	99.0*	-0.3
COc1ccccc1C(NC(=O)C(C)C)c1cc(Cl)c2cccnc2c1O (centres undefined)	48.0	-7.9
O=S(=O)(N=C(c1ccc(F)cc1)N1CCCCC1)c1ccccc1	-4.0	3.9
COc1ccccc1C1CC(c2ccc(Br)cc2)=NN1C(=O)c1cccnc1 (centres undefined)	53.0*	-3.4
COc1ccc(C(=O)C=Cc2ccc(OC)c(OC)c2)c(OC)c1	13.0	-15.8
O=C1OC(c2cccc(Cl)c2Cl)=N/C1=C\c1ccc(F)cc1	5.0	11.3
COc1ccc(OC)c(CNC(=O)CN2N=C(c3ccc(Cl)cc3)CCC2=O)c1	34.0	-11.4
COc1ccccc1CC(=O)N1CCN(c2ccc(-c3ccccn3)nn2)CC1	100.2*	-21.2
CC1=NN(c2ccc(I)cc2)C(=O)/C1=C/c1ccc(N(C)C)cc1	57.0*	-1.3
SMILES	mHTT CaM bind	Pf apPOL block
COc1ccccc1NC(=O)N1CCN(C)c2ccccc21	60.7*	0.2
Cc1ccc(Cl)cc1N1CCN(C(=O)c2ccc(Cn3cncn3)cc2)CC1	88.6*	-3.6
COc1ccc(N2CCN3c4cc(OC)ccc4CC(C(=O)NC4CC4)C3C2)cc1 (centres undefined)	27.4	-3.0
COc1ccc(Cl)cc1NC(=O)N1CCC2(CC1)Nc1ccccc1-n1cccc12	32.4	-6.3
CCCC1=C/C(=C\c2ccc(-c3ccccc3)o2)C(=O)O1	50.0*	-3.8
O=C(CSc1nnc(-c2ccco2)c(-c2ccco2)n1)Nc1cccc([N+](=O)[O-])c1	98.0*	4.1
COc1ccc(C2CC(c3ccc(Cl)cc3Cl)Nc3nc(N)nn32)cc1 (centres undefined)	42.1	-3.7
O=C(NCCCn1ccnc1)C(=O)NCc1ccc(F)cc1	70.2*	-5.8
COC(=O)c1cc(OC)cc(OC)c1C1C(C#N)=C(C)NC(C)=C1C#N	.	8.7
Cc1nc(C(=O)NCc2ccc(N3CCCCC3)cc2)c(C)n1C1CCN(C)CC1	44.2	-6.7
COc1cc(NCc2ccc3c(c2)Cc2ccccc2-3)cc(OC)c1OC	59.0*	6.3
OCCN(Cc1ccccc1)CC(O)COc1ccc(Cl)cc1Cl (centres undefined)	50.7*	4.4
Cc1cc(/C=C2/C(=O)NC(=O)N(C)C2=O)c(C)n1-c1ccc(F)c(Cl)c1	7.0	-3.6
COc1cc(C2C(C#N)=C(N)Oc3c2oc(CO)cc3=O)c([N+](=O)[O-])cc1OC (centres undefined)	22.0	4.2
COc1ccccc1CNS(=O)(=O)c1ccc2nc(-c3ccccc3)[nH]c2c1	13.0	-6.1
Cc1cccc(CN2CCCn3nc(C(=O)NCC(C)c4ccccc4)cc3C2=O)c1 (centres undefined)	11.4	2.0
O=C(NC(NCc1ccccc1)C(Cl)(Cl)Cl)c1cccc([N+](=O)[O-])c1 (centres undefined)	20.0	-0.5
Clc1ccc2c(c1)C1CC(c3cccs3)=NN1C1(CCCC1)O2 (centres undefined)	78.0*	-5.9
COc1ccc(/C(N)=N/OC(=O)N2c3ccccc3Sc3ccccc32)cc1	i	8.8
CCCN1C(=O)C(C(O)c2ccc(OC)c(OCC)c2)SC1=Nc1ccccc1 (centres undefined)	-4.0	8.6

Assay outcomes from PubChem.
